This is a sample that favours compounds with a hit; in the whole collection about 11% have one here.
Pf growth 96h = inhibits malaria parasite growth, 96 h; P. falciparum luciferase reporter growth, 96 h; Potency, µM (doses to about 28.7 µM), without a hit: at the top dose activity change, negative = inhibition, actives largely listed as inhibitors; hit rate 6.9% among 320,000; AID 504834; note: % is set by controls: 0 for no effect and ±100 for the full control effect
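Cell-based qHTS: luciferase-tagged P. falciparum in erythrocytes (2% hematocrit, 0.05% parasitemia final) incubated with compounds for 96 hours, 37 C, 5% CO2; luciferase detection reagent then added and luminescence measured.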
Pf growth 48h = P. falciparum growth inhibition at 48 hours (one generation) | P. falciparum luciferase growth in erythrocytes, 48 h | Potency, µM (titrated, usually from 28.7 µM), without a hit: top-dose activity change, negative = inhibition, hits mostly inhibitors | hit rate 5.9% among 310,000 | AID 504832; note: % is set by controls: 0 for no effect and ±100 for the full control effect
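Parasite viability was followed by luminescence of a genomically integrated firefly luciferase. Cultures held 0.1% parasitemia at 2% hematocrit (final), incubated under 5% CO2 at 37 C.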
AMA1 RON2 block = disrupts binding of P. falciparum AMA1 to RON2; Potency, µM (doses to about 58.2 µM), for the others: top-dose activity change, negative = inhibition, actives largely listed as inhibitors; AlphaScreen AMA1-biotinylated RON2 peptide binding; hit rate 0.2% among 360,000;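 note: 0% = vehicle wells and -100% = peptide control; nearly all actives have a fitted effect of over 45% in size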
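AMA1 (3D7) with his tag at 25 nM final met compounds first, then biotinylated RON2 peptide at 25 nM; detection used donor plus acceptor beads, 10 µg/mL apiece, read by AlphaScreen after 30 min at room temperature.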
HCV inh = blocks hepatitis C virus. Huh7.5.1 HCVcc-Cre infection, luciferase reporter, 44 h. Potency, µM (series often up to 41.8 µM), for inactives: top-dose activity change, negative = inhibition, most hits filed as inhibitors. hit rate 3.4% among 340,000; note: % is set by controls: 0 for no effect and ±100 for the full control effect
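Compounds are dispensed onto cells plated 4 h earlier at 1,000 per well, with HCVcc-Cre virus (about 0.5 moi) added next. Following 44 h of culture, luminescent signal is measured for 15 sec after 15 min with substrate at room temperature.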
HCV inh confirm = HCV inhibition, cherry-pick confirmation. shares compounds with HCV inh. Potency, µM (series often up to 41.8 µM), for the others: top-dose activity, negative = inhibition, actives largely listed as inhibitors. hit rate 78% among 640. HCVcc-Cre infectious virus cell assay, luciferase, inhibition; note: nearly all actives have a fitted effect of over 80% in size
HCV cytotox = toxic to HCV host cells, flagging false HCV inhibitors; shares compounds with HCV inh; HCV host cell line cytotoxicity counterscreen; Potency, µM (top dose mostly 41.8 µM), for inactives: top-dose activity change, negative = cytotoxicity, usual class: inhibitors; hit rate 22% among 640;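 note: 44 h compound exposure; % is set by controls: 0 for no effect and ±100 for the full control effect; nearly all actives have a fitted effect of over 55% in size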
* hit, by the source's call; ? = inconclusive; . = no result shown; [ ] = dose if it differs, or a comment. Calls come from the whole dose curve; as a rule, active = well fitted curve in the direction sought with a large enough effect; inconclusive = small, poorly fitted or top-dose-only effect, or another doubt; inactive = no such curve, though single readings can be large; an effect the other way counts as inactive or inconclusive. Potency is the fitted concentration of half-maximal effect.

SMILES | Pf growth 96h | Pf growth 48h | AMA1 RON2 block | HCV inh | HCV inh confirm | HCV cytotox
Cc1nc(N)nc(N)c1CCCc1ccc(Cl)c(Cl)c1 | . | . | -14.6% | 3.98µM* | 7.05µM* | ?
Cc1cccc(NC(=O)c2cc(NC(=O)c3ccccc3)ccc2N2CCCCC2)c1 | -3.9% | . | -5.7% | ? | . | .
O=c1[nH][nH]c2c1[C@H](C1CCCC1)O[C@H](CCc1ccccc1)C2 | . | . | 65.6% | . | . | .
Cc1ccc(C(=O)c2c3ccc([N+](=O)[O-])cc3[n+]([O-])n2CCCN)cc1 | ? | -93.8% | 9.0% | 7.94µM* | 7.05µM* | 50.5%
CCCCNC(=O)CSc1nc2cc3c(cc2c(=O)n1Cc1ccco1)OCO3 | -2.7% | -11.3% | -21.4% | ? | 14.1µM* | -2.6%
COCCN(C(=S)Nc1ccc(C)cc1C)C(C)c1ccco1 (stereo unspecified) | 7.2% | ? | -13.4% | ? | . | .
CCc1nnc(NC(=O)c2ccc(OC)cc2OC)s1 | 2.1% | 144.1% | -3.0% | 8.91µM* | -19.3% | -31.8%
Cc1cc(C(=O)COC(=O)c2ccc(O)cc2O)c(C)n1-c1ccccc1 | 289.9% | 123.8% | 9.4%[11.6 µM] | ? | 17.7µM* | -35.1%
COCCN1CCN(C(=O)c2cc(COc3ccc(F)cc3F)on2)CC1 | ? | 15.1% | -12.9% | 10.9% | . | .
Cc1ccc(Cn2c(SCC(=O)NCc3ccco3)nc3ccsc3c2=O)cc1 | ? | 13.1µM* | -2.0% | 4.47µM* | 11.2µM* | 16.4%
CCOc1ccccc1NC(=O)/C=C/c1ccccc1[N+](=O)[O-] | ? | 54.0% | -2.9%[2.32 µM] | ? | ? | 26.7%
COc1ccc(-c2cc(C(F)(F)F)nc(SCCC(=O)N3CCN(C)CC3)n2)cc1 | . | . | -12.6% | 7.3% | . | .
Cc1cc(C)c(OCCNCc2ccccc2)c(C)c1 | 5.6% | -16.5% | -0.6% | -19.0% | . | .
Cn1cc(CNCc2ccc(OC(F)(F)F)cc2)c(-c2ccc3c(c2)OCCO3)n1 | ? | -13.4% | -8.2% | 1µM* | 0.995µM* | 4.99µM*
CS(=O)(=O)c1cccc(-c2nnc(NC(=O)C3=COCCO3)o2)c1 | 0.1% | ? | 78.8% | 10.1% | . | .
Cc1ccc(C(C(=O)NC2CCCCC2)N(C(=O)CCCC(=O)Nc2ccccn2)c2ccc3c(c2)OCCO3)cc1 (stereo unspecified) | ? | ? | 4.7% | -16.3% | . | .
O=[N+]([O-])c1cccc(/C=N/N2CCN(Cc3ccccc3)CC2)c1 | ? | 171.9% | -2.5% | 8.2% | . | .
CC(=O)Nc1ccc(-c2csc(N/N=C(/C)c3ccccc3)n2)cc1 | ? | ? | 50.0% | 1.26µM* | 6.28µM* | -22.3%
COc1ccc(-c2cc(C(=O)N3CCCCCC3)c3ccccc3n2)cc1OC | . | . | 46.7% | . | . | .
COCCCNC1=C(C#N)C(=O)NC2(CCCC2)S1 | . | . | 40.5% | . | . | .
CCn1c(SCC(=O)NC2CCCC2)nnc1-c1cccnc1 | 10.4% | 10.9% | 5.1% | 7.2% | . | .
Cc1noc(C)c1CSc1nnc(-c2cccnc2)n1C1CCCCC1C (stereo unspecified) | -18.5% | 7.2% | 6.3% | 6.9% | . | .
Nc1nc(CCl)nc(N(c2ccccc2)c2ccccc2)n1 | 2.08µM* | 5.22µM* | 15.0% | 0.562µM* | 0.995µM* | -94.5%
CCN(CC)c1ccc(NC(=O)/C=C/c2cc(Br)ccc2OC)cc1 | 0.0% | ? | ? | ? | 12.5µM* | ?
CCOC(=O)c1cc2c(=O)n3ccccc3nc2n(CCCOC)c1=NC(=O)C(C)(C)C | 0.6% | 2.8% | 12.9% | ? | ? | -15.5%
SMILES | Pf growth 96h | Pf growth 48h | AMA1 RON2 block | HCV inh | HCV inh confirm | HCV cytotox
COc1ccc(-c2ccccc2)cc1NC(=O)c1cccs1 | -12.0% | 5.1% | -5.3% | 7.94µM* | 19.9µM* | 16.5%
COc1ccccc1-c1cnc(C(O)c2ccc(SC)cc2)[nH]1 (stereo unspecified) | . | . | -17.7% | . | . | .
COc1cc2cc(C(c3nnnn3C3CCCC3)N(C)C3CCCCC3)c(=O)[nH]c2cc1OC (stereo unspecified) | ? | ? | -5.6% | ? | . | .
CC(C)(c1cc(Cl)c(O)c(CN2CCOCC2)c1)c1cc(Cl)c(O)c(CN2CCOCC2)c1 | . | . | -6.6% | 3.16µM* | 6.28µM* | 45.0%
O=C(/C=C\c1ccc2c(c1)OCO2)Nc1c2c(nn1-c1ccc(Cl)cc1)CSC2 | 10.4µM* | ? | 0.0% | ? | 12.5µM* | 12.7%
COc1ccc(C2/C=C\CN(C(=O)CC(C)C)CC(=O)N2Cc2ccc(F)cc2)cc1 (stereo unspecified) | ? | ? | -1.7% | 16.3% | . | .
CC1=C(C(=O)NCc2ccccn2)C2(CCC(C)CC2)OC1=O (stereo unspecified) | -29.0% | ? | 54.4% | 26.0% | . | .
CCOCCCn1c(=N)c(C(N)=S)cc2c(=O)n3cccc(C)c3nc21 | . | ? | 7.0% | ? | 19.9µM* | -98.2%
N/C(=N\OC(=O)c1ccccc1)c1ccccn1 | ? | -35.2% | -8.4% | 14.0% | . | .
COc1ccc(C(=O)CSc2nc(-c3ccccn3)nc(C)c2Cl)cc1 | ? | ? | 5.6% | 4.47µM* | 22.3µM* | 4.45µM*
CC1CCCCN1CCNc1nc(=S)[nH]c2ccccc12 (stereo unspecified) | 2.33µM* | 2.5% | -6.4% | 3.55µM* | -5.9% | -20.6%
OC1CCN(c2c3c(nc4cc(-c5ccc(F)cc5)nn24)CCC3)CC1 | ? | ? | -13.1% | ? | 4.99µM* | 37.4%
CCOC(=O)C1(CCc2ccccc2)CCN(Cc2csc(C(C)=O)c2)CC1 | ? | ? | -22.6% | 6.31µM* | 14.1µM* | ?
CCOC(=O)C1CCCN(C(=O)c2ccccc2NS(=O)(=O)c2ccc(F)cc2)C1 (stereo unspecified) | . | . | -2.1% | 6.7% | . | .
CN1CCN(S(=O)(=O)c2ccc(N(C)Cc3ccc(C(F)(F)F)cc3)c([N+](=O)[O-])c2)CC1 | ? | 10.4µM* | ? | 3.16µM* | 14.1µM* | 28µM*
COC(=O)c1sc(S(=O)(=O)NC(C)C(=O)O)c(C(=O)OC)c1C (stereo unspecified) | 16.1% | -13.3% | 16.4% | 23.5% | . | .
COc1cccc(C(=O)Oc2c(CN3CCOCC3)cc(Cl)c3cccnc23)c1 | . | 4.65µM* | -74.0% | 4.47µM* | ? | ?
Cc1onc(-c2ccccc2)c1-c1nnc(-c2ccccc2C(F)(F)F)o1 | 38.2% | 37.0% | 3.1% | ? | 25µM* | -30.7%
CC(OC(=O)CCNS(=O)(=O)c1ccc(Cl)cc1)C(=O)N(C)Cc1ccccc1 (stereo unspecified) | . | . | 3.4% | . | . | .
COc1ccc(OC)c(S(=O)(=O)N/N=C\c2cn(CC(N)=O)c3ccccc23)c1 | 2.7% | 6.4% | -10.4% | -5.4% | . | .
O=C(O)c1cc([N+](=O)[O-])ccc1N1CCCCC1 | ? | 16.9% | -1.7% | 3.0% | . | .
Cc1noc(C)c1COC(=O)c1ccc(F)c(S(=O)(=O)N2CCCCC2)c1 | -26.9% | -9.1% | 7.0% | ? | 28µM* | -35.8%
Cc1cccc(NC(=O)CN(C2=NC3CS(=O)(=O)CC3S2)c2ccccc2F)c1 (stereo unspecified) | 10.1% | -0.5% | 4.1% | -8.4% | . | .
Cn1cnnc1Sc1nc([N+](=O)[O-])nn1C | 49.0% | 10.8% | -4.8% | 2.2% | . | .
